target: T1, GST-Aq-NF-kB (Amphimedon queenslandica, UniProt A9Y5G7 2-389); experiment: protein-binding microarray (PBM); PBM: ~300 nM protein, 6 mM HEPES pH 7.8, 80 mM KCl, 0.5 mM EDTA, 0.5 mM EGTA, 6% glycerol, 35 ng/ul poly-dIdC, 1% milk, 1 h, room temperature; Ap Aiptasia and Nv Nematostella (sea anemones) / Co Capsaspora / Aq Amphimedon (sponge) / Dm Drosophila / Hu human; RHD is the Rel homology domain; high values mean tight binding; conditions: dsDNA, one strand shown
T1 sequence: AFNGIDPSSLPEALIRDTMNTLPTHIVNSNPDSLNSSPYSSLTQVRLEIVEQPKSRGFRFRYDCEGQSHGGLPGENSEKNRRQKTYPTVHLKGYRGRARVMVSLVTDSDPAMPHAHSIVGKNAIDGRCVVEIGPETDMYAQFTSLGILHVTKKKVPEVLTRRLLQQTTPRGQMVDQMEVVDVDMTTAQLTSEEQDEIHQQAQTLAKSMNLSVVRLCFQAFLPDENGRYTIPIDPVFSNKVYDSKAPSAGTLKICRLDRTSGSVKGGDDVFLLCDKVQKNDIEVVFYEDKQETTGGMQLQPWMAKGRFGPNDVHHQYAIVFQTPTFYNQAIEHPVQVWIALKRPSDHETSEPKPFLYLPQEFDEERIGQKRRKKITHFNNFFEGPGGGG

Sequence | binding signal [z-score]
CCGATTAACATCAAGGAGATTCCTGATGTTAATCGGGTCTTGATTCGCTTGACGCTGCTG | 1.73
CCGATTAACATCAGGCAAAACCCTGATGTTAATCGGGTCTTGATTCGCTTGACGCTGCTG | 3.28
CCGATTAACATCAGGAAATTCTATGATGTTAATCGGGTCTTGATTCGCTTGACGCTGCTG | 1.08
CCGATTAACATCAAGGAAAAGCCTGATGTTAATCGGGTCTTGATTCGCTTGACGCTGCTG | 1.11
CCGATTAACATCAGGAAGTTCCATGATGTTAATCGGGTCTTGATTCGCTTGACGCTGCTG | 1.48
CCGATTAACATCAGGAAACGCCCTGATGTTAATCGGGTCTTGATTCGCTTGACGCTGCTG | 3.05
CCGATTAACATCAGGAAAACTCCTGATGTTAATCGGGTCTTGATTCGCTTGACGCTGCTG | 1.4
CCGATTAACATCACGGATATTCCTGATGTTAATCGGGTCTTGATTCGCTTGACGCTGCTG | 1.34
CCGATTAACATCACGGGTTGCCCTGATGTTAATCGGGTCTTGATTCGCTTGACGCTGCTG | 1.04
CCGATTAACATCAGGACATTCCATGATGTTAATCGGGTCTTGATTCGCTTGACGCTGCTG | 1.23
CCGATTAACATCAAGGATTGCCCTGATGTTAATCGGGTCTTGATTCGCTTGACGCTGCTG | 1.51
CCGATTAACATCAGAATTTCCGCTGATGTTAATCGGGTCTTGATTCGCTTGACGCTGCTG | 1.06
CCGATTAACATCAGGAAACTTCCTGATGTTAATCGGGTCTTGATTCGCTTGACGCTGCTG | 1.43
CCGATTAACATCACTAAAATTCCTGATGTTAATCGGGTCTTGATTCGCTTGACGCTGCTG | 1.03
CCGATTAACATCACTAAATTTCCTGATGTTAATCGGGTCTTGATTCGCTTGACGCTGCTG | 1.07
CCGATTAACATCACGGATTGCCCTGATGTTAATCGGGTCTTGATTCGCTTGACGCTGCTG | 1.2
CCGATTAACATCAGAGAAATTCCTGATGTTAATCGGGTCTTGATTCGCTTGACGCTGCTG | 1.65
CCGATTAACATCAAGATCCCTTGTGATGTTAATCGGGTCTTGATTCGCTTGACGCTGCTG | 1.08
CCGATTAACATCACGGACTCTCCTGATGTTAATCGGGTCTTGATTCGCTTGACGCTGCTG | 2.26
CCGATTAACATCAAAAATATTCCTGATGTTAATCGGGTCTTGATTCGCTTGACGCTGCTG | 1

Sequence | binding signal [z-score]
CCGATTAACATCAGGAAAGTTCCTGATGTTAATCGGGTCTTGATTCGCTTGACGCTGCTG | 1.9
CCGATTAACATCACGGCAAGTCCTGATGTTAATCGGGTCTTGATTCGCTTGACGCTGCTG | 1.46
CCGATTAACATCAGAGAATTTCCTGATGTTAATCGGGTCTTGATTCGCTTGACGCTGCTG | 1.55
CCGATTAACATCAGAAATTCCGCTGATGTTAATCGGGTCTTGATTCGCTTGACGCTGCTG | 1.09
CCGATTAACATCACGGAATATCCTGATGTTAATCGGGTCTTGATTCGCTTGACGCTGCTG | 1.48
CCGATTAACATCAAGAATTTCCGTGATGTTAATCGGGTCTTGATTCGCTTGACGCTGCTG | 1.89
CCGATTAACATCACGGAGAATCCTGATGTTAATCGGGTCTTGATTCGCTTGACGCTGCTG | 1.18
CCGATTAACATCACGGCAATTCCTGATGTTAATCGGGTCTTGATTCGCTTGACGCTGCTG | 1.38
CCGATTAACATCACGGAACTTCCTGATGTTAATCGGGTCTTGATTCGCTTGACGCTGCTG | 2.23
CCGATTAACATCAACGGAATTTCTGATGTTAATCGGGTCTTGATTCGCTTGACGCTGCTG | 1
CCGATTAACATCAAACCCTACTGTGATGTTAATCGGGTCTTGATTCGCTTGACGCTGCTG | 1.19
CCGATTAACATCAGGAGTTGCCCTGATGTTAATCGGGTCTTGATTCGCTTGACGCTGCTG | 3.13
CCGATTAACATCAAATTTCCGGATGATGTTAATCGGGTCTTGATTCGCTTGACGCTGCTG | 1.25
CCGATTAACATCAAAGAATTTCCTGATGTTAATCGGGTCTTGATTCGCTTGACGCTGCTG | 1.45
CCGATTAACATCAGGACAGTCCATGATGTTAATCGGGTCTTGATTCGCTTGACGCTGCTG | 1.46
CCGATTAACATCACGGACTGCCCTGATGTTAATCGGGTCTTGATTCGCTTGACGCTGCTG | 1.7
CCGATTAACATCACGGAAATGCCTGATGTTAATCGGGTCTTGATTCGCTTGACGCTGCTG | 1.48
CCGATTAACATCAGGAATAGCCCTGATGTTAATCGGGTCTTGATTCGCTTGACGCTGCTG | 1.9
CCGATTAACATCACGGCTTTTCCTGATGTTAATCGGGTCTTGATTCGCTTGACGCTGCTG | 1.72
CCGATTAACATCAAGGCATTTCCTGATGTTAATCGGGTCTTGATTCGCTTGACGCTGCTG | 1.06

— paper PMC5700166
